# Source: ChEMBL document CHEMBL3988442, “University of Dundee, Small-Polar-MMV Screening Library” (2021)
# Out of some 67,000 compounds screened, about 300 (0.45%) showed an effect of 50% or more. The sample holds strong results, similar compounds and a random draw of the others, so the mix is not that of the screen.
# Target: Polyketide synthase Pks13 (Mycobacterium tuberculosis (strain ATCC 25618 / H37Rv)) (UniProt I6X8D2)
# Experiment: Mycobacterium tuberculosis Polyketide synthase 13 Thioesterase (PKS13)
# Assay type: functional
# Design: scale not given: in the data most compounds retested in dose-response had high values
# Settings: 30 µM
# Chain of Polyketide synthase Pks13 (Mycobacterium tuberculosis (strain ATCC 25618 / H37Rv)) (I6X8D2 whole entry): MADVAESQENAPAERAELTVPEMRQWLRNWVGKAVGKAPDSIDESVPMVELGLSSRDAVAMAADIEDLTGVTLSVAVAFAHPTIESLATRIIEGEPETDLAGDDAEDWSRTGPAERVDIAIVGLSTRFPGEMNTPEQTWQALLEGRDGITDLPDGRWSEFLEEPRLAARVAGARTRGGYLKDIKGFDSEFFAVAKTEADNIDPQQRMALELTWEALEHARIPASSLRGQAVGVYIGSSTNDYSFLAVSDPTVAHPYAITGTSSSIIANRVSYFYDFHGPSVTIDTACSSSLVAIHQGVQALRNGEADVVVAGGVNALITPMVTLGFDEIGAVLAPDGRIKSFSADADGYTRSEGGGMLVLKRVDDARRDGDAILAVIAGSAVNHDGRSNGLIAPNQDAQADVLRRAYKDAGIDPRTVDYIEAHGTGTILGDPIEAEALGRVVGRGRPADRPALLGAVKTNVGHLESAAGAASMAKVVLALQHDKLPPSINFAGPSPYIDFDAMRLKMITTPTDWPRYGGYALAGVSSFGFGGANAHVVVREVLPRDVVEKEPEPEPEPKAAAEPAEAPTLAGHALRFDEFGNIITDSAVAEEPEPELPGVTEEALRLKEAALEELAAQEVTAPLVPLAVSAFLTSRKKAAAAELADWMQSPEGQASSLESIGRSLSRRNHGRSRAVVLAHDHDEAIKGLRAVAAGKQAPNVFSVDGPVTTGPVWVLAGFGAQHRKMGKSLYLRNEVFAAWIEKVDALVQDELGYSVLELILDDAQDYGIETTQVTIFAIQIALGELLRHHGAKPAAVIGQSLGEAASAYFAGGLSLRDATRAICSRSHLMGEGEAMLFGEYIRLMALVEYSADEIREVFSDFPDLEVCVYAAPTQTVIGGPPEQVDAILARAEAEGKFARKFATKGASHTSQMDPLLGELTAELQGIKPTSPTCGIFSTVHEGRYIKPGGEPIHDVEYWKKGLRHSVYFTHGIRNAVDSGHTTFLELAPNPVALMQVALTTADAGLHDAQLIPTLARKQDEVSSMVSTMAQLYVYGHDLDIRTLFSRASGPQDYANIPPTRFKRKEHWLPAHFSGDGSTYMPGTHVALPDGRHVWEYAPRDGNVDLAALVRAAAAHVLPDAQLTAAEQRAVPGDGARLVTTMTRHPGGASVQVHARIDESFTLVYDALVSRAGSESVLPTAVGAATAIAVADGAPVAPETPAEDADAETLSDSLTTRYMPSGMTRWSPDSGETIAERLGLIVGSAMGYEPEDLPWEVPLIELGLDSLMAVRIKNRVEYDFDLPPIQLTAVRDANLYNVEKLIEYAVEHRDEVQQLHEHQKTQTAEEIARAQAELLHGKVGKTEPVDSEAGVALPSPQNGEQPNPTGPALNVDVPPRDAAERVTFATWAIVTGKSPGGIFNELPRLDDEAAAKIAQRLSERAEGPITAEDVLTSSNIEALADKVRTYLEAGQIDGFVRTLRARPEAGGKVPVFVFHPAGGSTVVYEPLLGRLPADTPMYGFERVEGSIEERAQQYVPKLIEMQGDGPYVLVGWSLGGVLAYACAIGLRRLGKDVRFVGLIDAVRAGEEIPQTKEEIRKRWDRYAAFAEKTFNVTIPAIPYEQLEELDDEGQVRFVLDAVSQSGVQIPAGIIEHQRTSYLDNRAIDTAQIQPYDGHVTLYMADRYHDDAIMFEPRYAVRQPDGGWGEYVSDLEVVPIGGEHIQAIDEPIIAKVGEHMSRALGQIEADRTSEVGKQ
row,Compound,Percent Effect [%]
1,Fc1cnc(N2CCO[C@H]3CN(CC4CCCC4)C[C@H]32)nc1,-14.5
2,CN1CCN(C(=O)c2cnc3c(cnn3C3CCCC3)c2)CC1,-58.3
3,CC(C)(C)CCNc1nccc(-c2c[nH][nH]c2=O)n1,22.8
4,CN(CCC(F)(F)F)C(=O)c1nc(S(C)(=O)=O)n2ccccc12,-23
5,CCC(CC)C(=O)n1ccn(S(=O)(=O)c2ccc(C)cc2)c1=O,69.1
6,CC(C)N1CCO[C@H]2CN(Cc3cc[nH]n3)C[C@H]21,-16.1
7,CN1CCN(Cc2nc3ccccc3[nH]2)[C@H]2CS(=O)(=O)C[C@H]21,-21.3
8,CC(C)n1cnc(-c2nc(C(=O)NC3CC3)c3ccccn23)c1,22.1
9,O=C(c1ccc(-n2cncn2)cc1)N1CCN(c2cnccn2)CC1,-11.1
10,Cc1ccc2nc(C(=O)N(C)[C@@H]3CC[C@@H](N4CCCC4)[C@@H]3O)cn2c1,61.6
11,C[C@H](NC(=O)c1cccc(CCC(C)(C)O)c1)C(N)=O,54
12,c1cncc(CO[C@H]2CC[C@H]3[C@@H]2OCCN3C2CCOCC2)c1,2.72
13,CNC(=O)[C@H]1C[C@@H]2CCN(CCc3ccccc3)C[C@@H]2O1,-653
14,O=C1[C@@H]2CN(c3ncc(Cl)cc3F)C[C@]2(C(=O)O)CN1CC1CC1,5.43
15,CC(C)NC(=O)c1cc2c(nc1N(C)C)CCN(S(=O)(=O)C1CC1)CC2,33.7
16,O=S(=O)(NC[C@H]1C[C@@H]2CCN1C[C@@H]2CN1CCCC1)c1ccc(Cl)cc1,2.53
17,CN(Cc1ccccn1)C1CCC[C@@H]2CN(CC3CC3)C[C@H]12 (some centres not stated),-21.9
18,Cc1nnc(N2C[C@H](OCCCn3cccn3)[C@H]3OCCC[C@H]32)s1,-20.4
19,Cn1ccc(C(=O)NCc2ccc(CN3CCCCC3)cc2)cc1=O,4.22
20,COc1cccc(CN2CCC3(CCN(c4ncc(F)cn4)CC3)C2)c1,14.4
21,COc1cc2nc(NCc3scnc3C)nc(N)c2cc1OC,12.1
22,c1cc(CN2CC[C@@H]3CN(c4cnccn4)C[C@@H]3C2)ccn1,-15.9

row,Compound,Percent Effect [%]
1,Cn1cc(NC(=O)c2ccccn2)cc(Cl)c1=O,-33.4
2,Cc1noc([C@@H]2CCO[C@@H]3CCN(Cc4cccs4)C[C@@H]32)n1,2.92
3,CNC(=O)c1cc2c(nc1NCC1CC1)CCN(c1ncccn1)CC2,9.04
4,CCN1CCC(N[C@@H]2CC[C@@H]2NC(=O)Cc2csc(C)n2)CC1,64.6
5,CN(C)C(=O)CN1C[C@@H]2CC[C@H](C1)N(C(=O)CCn1cncn1)C2,-4.82
6,COCCN(C)C[C@@H]1CCC[C@@H]2CN(c3ncccn3)C[C@@H]21,-50.6
7,CCC(CNC(=O)CNC(C)=O)Oc1cccc(F)c1 (configuration not stated),-7.54
8,CC(C)CNC(=O)c1cc(C2CC2)nc2c1c(C1CCCN1)nn2C (configuration not stated),-19.7
9,Cc1cc2nc(SCC(=O)N3CCCC3)n(C)c(=O)c2[nH]1,-2.84
10,CS(=O)(=O)NC[C@H]1OC[C@@H]2CN(Cc3cccnc3)CC[C@@H]21,7.73
11,c1cncc(OC[C@@]23CCO[C@@H]2CCN(Cc2cccs2)C3)c1,12.4
12,c1cncc(CN2CCN3C[C@H](Oc4cncnc4)C[C@H]3C2)c1,0.84
13,O=C(CSc1ccccn1)N1CCN(CCO)[C@@H]2CS(=O)(=O)C[C@@H]21,0.423
14,c1coc(CN2C[C@@H]3OCCN(CCN4CCCC4)[C@@H]3C2)c1,-17.4
15,CCOc1c(Cl)cccc1NS(=O)(=O)c1cc(C)c(C(=O)O)s1,-18.8
16,Cc1cc(C)c2cc(CNCc3ccccc3)c3nn(C)c(=O)n3c2c1,-72.8
17,O=C(C1CC1)N1CCN(C(=O)C2CC(=O)N(c3ccccc3Br)C2)CC1 (configuration not stated),-26.4
18,CC(C)(C)c1ncc(CNc2ccccc2SCCC(N)=O)s1,4.25
19,Cc1ccc(S(=O)(=O)N2CC[C@H]3CO[C@H](CN(C)C)[C@H]3C2)cc1,-8.17
20,O=C1CCCN1Cc1ncn2c1CN(C(=O)NC1CCCC1)CCC2,60.1
21,OCC1(CCOc2ccccc2)CCCN(c2ccc(Cl)cn2)C1 (configuration not stated),56.5
22,Cc1ccc(C(=O)N2CCC3(CC2)c2ccccc2[C@@H](N)[C@@H]3O)c(=O)[nH]1,70

row,Compound,Percent Effect [%]
1,CC(O)CN1CCC(CNCc2cccc(C(N)=O)c2)CC1 (configuration not stated),108
2,CC(=O)N1CCN2C(=O)N(Cc3ccc(F)cc3)C[C@H]2C1,-33.1
3,O=C(NCc1ccco1)[C@H]1C[C@H]2OCC[C@H]2N(S(=O)(=O)C2CC2)C1,-7.99
4,O=C(Nc1nc2c(s1)CN(S(=O)(=O)C1CC1)CC2)c1ccc(Cl)s1,13.8
5,COc1ccc(CCNC(=O)C(C)Nc2cccc(C)c2C)cc1 (configuration not stated),10.4
6,Cc1noc([C@@H]2C[C@H]3OCC[C@H]3N(S(=O)(=O)c3cccnc3)C2)n1,56.3
7,CCCS(=O)(=O)N1C[C@H]2C[C@H](C(=O)N3CCOCC3)[C@@H](C1)O2,-22.9
8,CN(C)CC(=O)N1Cc2nc(C(=O)NCc3ccccc3)oc2C1,72.3
9,Cc1cc(C)n(-c2nc(C(=O)NCCS(=O)(=O)N3CCCCC3)cs2)n1,16
10,O=c1[nH]c(NCCCO)nc2c1C1(CCCC1)Cc1ccccc1-2,55.4
11,c1cc(CN2CCO[C@H]3[C@H](OCCN4CCCC4)CC[C@@H]32)ccn1,-11.4
12,CCS(=O)(=O)N1C[C@H]2CC[C@@]3(N=C(C)N(CC(C)C)C3=O)[C@H]2C1,-10.2
13,Cc1ccc(C(=O)NC(C)CN2CCCC2=O)c(=O)[nH]1 (configuration not stated),-2.59
14,Cc1cc(CN2CC[C@H]3C(=O)N(c4ccsc4)CCO[C@H]3C2)no1,-5.2
15,Cc1cnc(CNC(=O)[C@@]23CCO[C@@H]2CCN(c2ncccn2)C3)cn1,-4.01
16,c1cc(CN2C[C@@H]3OCCN(CC4CCCO4)[C@@H]3C2)cs1 (some centres not stated),-16.8
17,Cn1cnc(S(=O)(=O)N2CCO[C@H]3[C@H](OCC4CC4)CC[C@@H]32)c1,-28.3
18,O=C(Nc1nc2c(s1)CN(S(=O)(=O)C1CC1)CC2)c1cccc(Cl)c1,75.5
19,Cc1nn(C)cc1-c1ccnc(N(C)Cc2ccc(F)cc2)n1,-13.2
20,Cc1ccsc1CN1CC[C@H]2OCC[C@@]2(C(=O)N2CCCO2)C1,-17.7
21,O=C(COC1CCCC1)N1C[C@@H]2COC[C@]2(COc2cccnc2)C1,-18
22,Cc1ccnc(OC[C@]23COC[C@H]2CN(C(=O)c2cnccn2)C3)n1,-10.7

row,Compound,Percent Effect [%]
1,COCCN1C[C@H]2CCN(C(=O)c3cc(C)on3)CC[C@H]2S1(=O)=O,-423
2,Cc1cnc(N2CC[C@H]3[C@@H]2CCC(=O)N3c2ccccc2)nc1,-48.4
3,COc1ccccc1CN1CCCC(Cc2nccnc2N)C1 (configuration not stated),-2.41
4,CN1C(=O)[C@H]2CC[C@@H]1CN(C(=O)c1sccc1S(N)(=O)=O)C2,-33.4
5,O=S(=O)(c1c(N2CCCC2)ccc2nonc12)N1CCCC1,32.4
6,O=C(c1ccco1)N1CCO[C@@H]2CN(c3ccccn3)CC[C@@H]2C1,52.6
7,COCCN1C[C@@H]2CCCO[C@@H]2[C@H](N(C)Cc2ccco2)C1,-24.6
8,CCOc1cc(F)ccc1NS(=O)(=O)c1cc(C)c(C(=O)O)s1,4.81
9,O=C(c1ccc(F)cc1)N1C[C@H]2CCC[C@@]2(COCc2ccccn2)C1,-35.6
10,CCc1cnc(N2CC[C@H]3[C@@H]2CCC(=O)N3c2ccccc2)nc1,-13.3
11,CSCC[C@@H]1CN2CCC[C@H]2CN1Cc1coc2ccc(Cl)cc2c1=O,-2.59
12,CC(=O)NC1CCCN(C(=O)NCc2ccc(-c3ccn[nH]3)cc2)C1 (configuration not stated),-5.89
13,Cc1ccc(CN2C[C@@H]3[C@@H](C(=O)NCC(C)C)CCS(=O)(=O)[C@@H]3C2)cc1,-36.5
14,COCCN1C[C@@H]2CN(c3ncccn3)C[C@@H]2C1=O,54.8
15,CCC[C@H]1CN(S(C)(=O)=O)C[C@@H]1NC(=O)COC(C)C,-31
16,O=S(=O)(NCC1CCN(c2cnccn2)CC1)c1cccs1,45.5
17,CNC(=O)c1cc2c(nc1NCC(C)C)CCN(S(C)(=O)=O)CC2,51
18,CCCN1CCN(C(=O)c2ccc3ccccc3n2)[C@H]2CS(=O)(=O)C[C@H]21,11.6
19,O=C(O)[C@]12CCCN(Cc3ccccn3)[C@@H]1CCN(c1cnccn1)C2,95.4
20,CCC1(CC)Cc2ccccc2-c2nc(NCCCO)[nH]c(=O)c21,88.8
21,CN1CCN2C[C@@H](CO)[C@H](c3ccccc3)[C@H]2C1,1.92
22,COc1ccc(C2(C(=O)N3CC[C@@]4(O)CCNC[C@H]4C3)CCCC2)cc1,-3.94

row,Compound,Percent Effect [%]
1,COCCC(=O)N1C[C@H]2CN(Cc3cccnc3)C(=O)[C@H]2C1,-37.5
2,O=C(c1ccccc1F)N1CC[C@@H]2CN(c3ncccn3)CCO[C@@H]2C1,12
3,c1ccc(CO[C@@H]2C[C@H]3CN(c4ncccn4)CCN3C2)nc1,-22
4,COCCN1C[C@H]2CN(C(=O)c3ccc4c(c3)OCO4)CCN2C1=O,8.89
5,c1ccc(CN2CCO[C@H]3[C@H](OCCN4CCCC4)CC[C@@H]32)nc1,-5.53
6,N#Cc1c(C2CC2)cc(-c2ccc(O)cc2)nc1N,44.4
7,O=C(c1ccco1)N1C[C@H]2CN(Cc3cccc(F)c3)C(=O)[C@H]2C1,-4.13
8,CN1CCN(C(=O)[C@H]2C[C@H]3[C@H](CCN3Cc3nccs3)O2)CC1,-17.5
9,CN(C)C(=O)c1cc2c(nc1NCC1CC1)CCN(CC1CC1)CC2,-12.7
10,COc1cc2nc(NCc3cc(C)on3)nc(N)c2cc1OC,78.9
11,Cc1nnc(N2CC[C@H]3C[C@@H](C(=O)NC4CCCC4)O[C@H]3C2)s1,-27.2
12,O=C1CC(c2ccco2)c2sc(C(=O)O)c(-c3ccccc3)c2N1 (configuration not stated),65.6
13,CCc1cc(C(=O)N2CCC(c3cc4ncccc4cn3)CC2)on1,16.1
14,Cc1cc(Cn2c(=O)c3c(C(F)(F)F)cc(C)nc3n2C)on1,3.92
15,Cc1ncc(CN2CCCC2)c2cc(C(=O)c3ccc(Br)cc3)oc12,-4.91
16,CCOc1cccc(NS(=O)(=O)c2cc(C)c(C(=O)O)s2)c1,33.3
17,Cc1ccc(C(=O)N2CCN(c3ncnc4nc(N)ccc34)CC2)cc1,-11.7
18,O=C([C@@H]1COC[C@H]2CN(C3CCOCC3)C[C@H]21)N1CCCO1,35.9
19,Cc1cccc(OC2CCN(c3ncc(C#N)cc3Cl)CC2)n1,26.2
